These results are taken from PubChem BioAssay (NCATS).

Results filed as inconclusive are left out. Where a call stands in place of a potency, no number is given. Active and inactive are the calls of the source. Calls come from the whole dose curve; as a rule, active = well fitted cell-killing curve with a large enough effect; inconclusive = small, poorly fitted or top-dose-only effect, or effect the other way; inactive = no such curve, though single readings can be large or run the other way.
Potency is the fitted concentration of half-maximal effect.

The first experiment in a line: Quantitative High-Throughput drug screen in 47 multiple myeloma cell lines against the NCATS MIPE library collection: XG1_PLB cell viability assay (AID 1919866). Note: nearly all actives have a fitted effect of over 35% in size. The note with it: CellTiter-Glo ATP, 48 h; series mostly up to 45.8 µM. The essentials:
(§1)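 MIPE 4.0 approved/investigational drugs; 500 cells/well; 48 h 37 °C humidified 5% CO2; CTG luminescence readout; DMSO = 100%, media = 0% viability.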
As to `CC(=O)Nc1ccc(OC[C@](C)(O)C(=O)Nc2ccc([N+](=O)[O-])c(C(F)(F)F)c2)cc1`, the Potency result is “inactive”.
On to `CC(N[C@H]1C[C@H]1c1ccccc1)c1ccc2c(c1)OCCO2` (some centres undefined), for which the Potency result is “inactive”.
The same measure, in the same setting: in the case of `O=C(N[C@@H](COc1ccc2[nH]c(=O)[nH]c2c1)c1ccccc1)c1cccn(Cc2ccc(F)c(F)c2)c1=O` it was 5.26 µM (active); in that of `CCC(=O)OC1CCC2C3CCC4=CC(=O)CC[C@@]4(C)C3CC[C@]12C` (some centres undefined), “inactive”; in that of `C=C[C@@H]1CN2CCC1C[C@@H]2[C@@H](O)c1ccnc2ccccc12` (some centres undefined), 23.5 µM (active).
On to `COC(=O)[C@@H](N)CCCN=C(N)N[N+](=O)[O-]`, for which the Potency entry is “inactive”.
Take `CC[C@@H](C(N)=O)N1CCCC1=O`: the Potency was 23.5 µM (active).
`O=C1C=CC[C@@H]2[C@H]3CCCN4CCC[C@@H](CN12)[C@@H]34`: the Potency result is “inactive”.
Turning to `c1ccc2c(CN3CCNCC3)cccc2c1`, the Potency result is “inactive”.
In the case of `Cc1nc(-c2ccc(-c3ccc(C(=O)N4CCc5cc6c(cc54)C4(CCN(C)CC4)CO6)cc3)c(C)c2)no1`, the Potency entry is “inactive”.
Regarding `C[C@]12CCC(=O)C(O)=C1CC[C@@H]1[C@H]3CCC(=O)[C@@]3(C)CC[C@@H]12`, the Potency entry was “inactive”.

A further experiment can be described thus: Quantitative High-Throughput drug screen in 47 multiple myeloma cell lines against the NCATS MIPE library collection: VP6_DJ cell viability assay (AID 1919867). Note: nearly all actives have a fitted effect of over 40% in size. The note with it: ATP luminescence, 48 h; series mostly up to 45.8 µM. A digest of the protocol:
as §1
As for `CCN(CC)C(=O)c1ccc(C2=CC3(CCNCC3)Oc3cccc(O)c32)cc1`, the Potency result is “inactive”.
For `COc1ccc2c(c1)CN(C)CC2c1ccc(Cl)c(Cl)c1` (centres undefined), the Potency was 14.8 µM (active).
The same measure, in the same setting: in the case of `CC[C@H]1C=CC=CC[C@@H](C)[C@H](O)[C@@](C)(O)C(=O)[C@@H](C)[C@H](O)[C@@H](C)C(=O)[C@@H](C)[C@H](O)[C@@H](C)C=CC(=O)O[C@@H]2[C@@H](C)[C@H](CC1)O[C@]1(CC[C@H](C)[C@H](C[C@@H](C)O)O1)[C@H]2C` it was 0.001 µM (active).
On the same count and under the same terms, in the case of `O=c1cccc2n1CC1CNC[C@H]2C1` it was 13.2 µM (active); in that of `CC(=Cc1csc(C)n1)[C@@H]1C[C@H]2O[C@]2(C)CCC[C@H](C)[C@@H](O)[C@@H](C)C(=O)C(C)(C)[C@@H](O)CC(=O)O1`, “inactive”; in that of `CC(=CCCC1=CCC(C2=CC(=O)OC2O)OC1O)CCC1=C(C)CCCC1(C)C` (centres undefined), 4.18 µM (active).
On the same count and under the same terms, in the case of `CC(=Cc1csc(C)n1)[C@@H]1C[C@H]2O[C@@H]2CCC[C@H](C)[C@@H](O)[C@@H](C)C(=O)C(C)(C)[C@@H](O)CC(=O)O1` it was “inactive”; in that of `CCOC(=O)c1c(C(C#N)=CN)c2ccc(Cl)c(Cl)c2n1C`, “inactive”.
Take `COc1cc([C@@H]2c3cc4c(cc3[C@@H](O)C3COC(=O)C32)OCO4)cc(OC)c1O` (some centres undefined): the Potency was 0.0526 µM (active).
On the same count and under the same terms, the figure for `C[C@@]12OC(=O)[C@]1([C@@H](O)[C@@H]1C=CCCC1)NC(=O)[C@H]2CCCl` is 0.001 µM (active).
Same read-out and setting: in the case of `COc1ccc(CC2NCCc3cc(OC)c(OC)cc32)cc1OC` (centres undefined) it was 9.35 µM (active); in that of `C[C@@H]1O[C@@H](O[C@@H]2C=C3CC[C@@H]4[C@@H](CC[C@]5(C)[C@H](c6ccc(=O)oc6)CC[C@@]45O)[C@@]3(C)CC2)[C@H](O)[C@H](O)[C@H]1O`, 0.0118 µM (active); in that of `O=C(Oc1ccc([N+](=O)[O-])cc1)N1CCC(C(O)(c2ccc3c(c2)OCO3)c2ccc3c(c2)OCO3)CC1`, “inactive”.
On the same count and under the same terms, the figure for `N=c1c2c(-c3ccccc3)c(-c3ccccc3)n(Cc3ccccc3)c2ncn1C1CCC(O)CC1` (centres undefined) is 0.0935 µM (active); for `O=C(NCC1CCOCC1)c1cnc(Nc2ccc(Cl)cc2Cl)nc1C(F)(F)F` it is 6.62 µM (active).

A short description of the next experiment: Quantitative High-Throughput drug screen in 47 multiple myeloma cell lines against the NCATS MIPE library collection: UTMC2_PLB cell viability assay (AID 1919868). Note: nearly all actives have a fitted effect of over 55% in size. The note with it: CellTiter-Glo ATP luminescence, 48 h; viability (% of DMSO control): at 45.8 µM (top of the series). The essentials:
as §1
For the compound `COC1=CC(C)=C[C@@H](C)[C@@H](O)[C@@H](C)CC(C)=CC=C[C@H](OC)[C@H]([C@@H](C)[C@@H](O)[C@H](C)[C@@]2(O)C[C@@H](O)[C@H](C)[C@@H](C(C)C)O2)OC1=O`, the Potency is 0.001 µM (active).
As for `COc1cc([C@@H]2c3cc4c(cc3[C@@H](O)C3COC(=O)C32)OCO4)cc(OC)c1O` (some centres undefined), the Potency was 0.0469 µM (active).
The same measure, in the same setting: the figure for `C[C@@]12OC(=O)[C@]1([C@@H](O)[C@@H]1C=CCCC1)NC(=O)[C@H]2CCCl` is 0.0235 µM (active).

A further experiment is described as follows: Quantitative High-Throughput drug screen in 47 multiple myeloma cell lines against the NCATS MIPE library collection: PE2_PLB cell viability assay (AID 1919869). Note: nearly all actives have a fitted effect of over 35% in size. The note with it: PE2_PLB myeloma cells viability, ATP luminescence, 48 h; series mostly up to 45.8 µM. The essentials:
as §1
With `CCN(CC)C(=O)c1ccc(C2=CC3(CCNCC3)Oc3cccc(O)c32)cc1`, the Potency entry was “inactive”.
The same measure, in the same setting: in the case of `C[C@]12CC[C@H]3[C@@H](CCC4=CC(=O)CC[C@@]43C)[C@H]1CC[C@H]2O` it was “inactive”; in that of `CC(C)N(CCNC(=O)CN1CCCC1=O)C(C)C`, “inactive”.
As to `CC(N[C@H]1C[C@H]1c1ccccc1)c1ccc2c(c1)OCCO2` (some centres undefined), the Potency entry is “inactive”.
Still for that read-out and setting: in the case of `CC[C@H]1C=CC=CC[C@@H](C)[C@H](O)[C@@](C)(O)C(=O)[C@@H](C)[C@H](O)[C@@H](C)C(=O)[C@@H](C)[C@H](O)[C@@H](C)C=CC(=O)O[C@@H]2[C@@H](C)[C@H](CC1)O[C@]1(CC[C@H](C)[C@H](C[C@@H](C)O)O1)[C@H]2C` it was 9.35 µM (active); in that of `C[C@H]([C@H](O)CCC(C)(C)O)[C@H]1CC[C@@]2(O)C3=CC(=O)[C@@H]4C[C@@H](O)[C@@H](O)C[C@]4(C)[C@@H]3CC[C@]12C`, “inactive”; in that of `CC(=Cc1csc(C)n1)[C@@H]1C[C@H]2O[C@]2(C)CCC[C@H](C)[C@@H](O)[C@@H](C)C(=O)C(C)(C)[C@@H](O)CC(=O)O1`, “inactive”.
The same measure, in the same setting: in the case of `C[C@]12CC[C@@H]3[C@@H](CCC4=CC(=O)CC[C@@H]43)[C@@H]1CC[C@@H]2OC(=O)CCc1ccccc1` it was “inactive”; in that of `C=C[C@@H]1CN2CCC1C[C@@H]2[C@@H](O)c1ccnc2ccccc12` (some centres undefined), 23.5 µM (active); in that of `CC(=CCCC1=CCC(C2=CC(=O)OC2O)OC1O)CCC1=C(C)CCCC1(C)C` (centres undefined), “inactive”.
On the same count and under the same terms, the figure for `C[C@](O)(COc1ccc(C#N)cc1)C(=O)Nc1ccc(C#N)c(C(F)(F)F)c1` is 18.7 µM (active); for `CC(=Cc1csc(C)n1)[C@@H]1C[C@H]2O[C@@H]2CCC[C@H](C)[C@@H](O)[C@@H](C)C(=O)C(C)(C)[C@@H](O)CC(=O)O1` it is “inactive”.
For the compound `COC(=O)[C@@H](N)CCCN=C(N)N[N+](=O)[O-]`, the Potency entry is “inactive”.
On to `Cc1c(C(=O)Nc2cccc(C(F)(F)F)c2)cc(-c2ccccc2)n1CCCN1CCOCC1`, for which the Potency was 14.8 µM (active).
On the same count and under the same terms, the figure for `COC1=CC(C)=C[C@@H](C)[C@@H](O)[C@@H](C)CC(C)=CC=C[C@H](OC)[C@H]([C@@H](C)[C@@H](O)[C@H](C)[C@@]2(O)C[C@@H](O)[C@H](C)[C@@H](C(C)C)O2)OC1=O` is 0.0118 µM (active).
The same measure, in the same setting: in the case of `CCCC[N+]1(C)[C@H]2CC(OC(=O)[C@H](CO)c3ccccc3)C[C@H]1[C@H]1O[C@H]12` (some centres undefined) it was “inactive”; in that of `CCOC(=O)c1c(C(C#N)=CN)c2ccc(Cl)c(Cl)c2n1C`, “inactive”; in that of `COc1cc([C@@H]2c3cc4c(cc3[C@@H](O)C3COC(=O)C32)OCO4)cc(OC)c1O` (some centres undefined), 0.0526 µM (active).
The same measure, in the same setting: in the case of `C[C@@]12OC(=O)[C@]1([C@@H](O)[C@@H]1C=CCCC1)NC(=O)[C@H]2CCCl` it was 0.0083 µM (active); in that of `COc1ccc(CC2NCCc3cc(OC)c(OC)cc32)cc1OC` (centres undefined), “inactive”; in that of `C[C@@H]1O[C@@H](O[C@@H]2C=C3CC[C@@H]4[C@@H](CC[C@]5(C)[C@H](c6ccc(=O)oc6)CC[C@@]45O)[C@@]3(C)CC2)[C@H](O)[C@H](O)[C@H]1O`, 0.0264 µM (active).
In the case of `Cc1nc(-c2ccc(-c3ccc(C(=O)N4CCc5cc6c(cc54)C4(CCN(C)CC4)CO6)cc3)c(C)c2)no1`, the Potency result is “inactive”.
On the same count and under the same terms, the figure for `O=C(Oc1ccc([N+](=O)[O-])cc1)N1CCC(C(O)(c2ccc3c(c2)OCO3)c2ccc3c(c2)OCO3)CC1` is 16.6 µM (active).
As to `C[C@]12CCC(=O)C(O)=C1CC[C@@H]1[C@H]3CCC(=O)[C@@]3(C)CC[C@@H]12`, the Potency entry is “inactive”.
Consider `N=c1c2c(-c3ccccc3)c(-c3ccccc3)n(Cc3ccccc3)c2ncn1C1CCC(O)CC1` (centres undefined), for which the Potency is 4.69 µM (active).
